According to PubChem BioAssay (NCI):
About 83,000 compounds went through this panel and 20% of them were active in at least one assay; those are over-represented in the sample as a whole.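 Each cell line was grown in a 96-well plate and treated with one concentration of compound for 48 hours. Values below 10 were considered active.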 Values without a mark were called inactive. The source made the active and inactive calls.

Key:
Experiment in all cases: NCI-60 one-dose screen, 48 h (100 = growth as untreated, 0 = no growth, -100 = all killed)
Details in all cases: 10 µM unless noted
SK-MEL-2 melanoma = system: SK-MEL-2 melanoma
EKVX NSCLC = system: EKVX NSCLC
SN12C renal = system: SN12C renal
UO-31 renal = system: UO-31 renal
TK-10 renal = system: TK-10 renal
ACHN renal = system: ACHN renal
CAKI-1 renal = system: CAKI-1 renal
A498 renal = system: A498 renal
CCRF-CEM leukemia = system: CCRF-CEM leukemia
SR leukemia = system: SR leukemia
RPMI-8226 leukemia = system: RPMI-8226 leukemia
OVCAR-8 ovarian = system: OVCAR-8 ovarian
OVCAR-4 ovarian = system: OVCAR-4 ovarian
SK-OV-3 ovarian = system: SK-OV-3 ovarian
IGROV1 ovarian = system: IGROV1 ovarian
OVCAR-3 ovarian = system: OVCAR-3 ovarian
HS 578T breast = system: HS 578T breast
NCI/ADR-RES ovarian = system: NCI/ADR-RES ovarian
OVCAR-5 ovarian = system: OVCAR-5 ovarian
MOLT-4 leukemia = system: MOLT-4 leukemia

| SMILES | growth (SK-MEL-2 melanoma) | growth (EKVX NSCLC) | growth (SN12C renal) | growth (UO-31 renal) | growth (TK-10 renal) | growth (ACHN renal) | growth (CAKI-1 renal) | growth (A498 renal) | growth (CCRF-CEM leukemia) | growth (SR leukemia) | growth (RPMI-8226 leukemia) | growth (OVCAR-8 ovarian) | growth (OVCAR-4 ovarian) | growth (SK-OV-3 ovarian) | growth (IGROV1 ovarian) | growth (OVCAR-3 ovarian) | growth (HS 578T breast) | growth (NCI/ADR-RES ovarian) | growth (OVCAR-5 ovarian) | growth (MOLT-4 leukemia) [%] |
| --- | --- | --- | --- | --- | --- | --- | --- | --- | --- | --- | --- | --- | --- | --- | --- | --- | --- | --- | --- | --- |
| COc1cccc(-c2nn(-c3ccccc3)cc2-c2ccnc(NCCNC(=O)Nc3ccc(Cl)c(Cl)c3)c2)c1 | -12.1% (active) | 46.3% | 11.5% | -13.1% (active) | 40.2% | 14.6% | 24.5% | -9.43% (active) | 8.1% (active) | -26.4% (active) | 11.9% | 7.05% (active) | 36.4% | 9.85% (active) | 44% | -6.87% (active) | -22.1% (active) | -22.2% (active) |  |  |
| O=C(O)C1CCC(=O)N1C(=O)OCc1ccccc1 (stereo not drawn) | 103% | 97.8% | 90.1% | 88.7% | 88.7% | 96.3% | 83.4% | 123% | 102% | 89.4% | 88.8% |  | 101% | 109% | 110% | 118% | 136% | 98.4% | 92.6% |  |
| Cc1ccc(NCCN(C)C)c2c(=O)c3ccccc3sc12 | 71.9% | 49.4% | 25.1% | -30.5% (active) | 54.8% | 3.03% (active) | -20% (active) | 37.6% | 27% | 17% | -23.4% (active) | 16.3% |  |  | -30.9% (active) | 33.8% | 46.4% | 38.6% | 62% |  |
| COc1cccc(-c2nn(-c3ccccc3)cc2-c2ccnc(NCCCNC(=O)c3cccc(C(F)(F)F)c3)c2)c1 | 33.4% | 48.9% | 45.5% | 10.9% | 26.9% | 31.7% | 51.4% | 43.6% | 21.5% | -29% (active) | 9.33% (active) |  | 31.3% | 28.3% | 58.8% | 41.4% | 33.7% | 22.6% | 71.6% |  |
| CNC(=O)c1cc(Oc2ccc3nc(Nc4ccc(Cl)c(C(F)(F)F)c4)ccc3c2)ccn1 | 75.9% | 62.6% | 71.1% | 57.8% | 54.5% | 49.4% | 92.7% | 61.8% | 42.2% | 30% | 53.8% | 58.4% | 56.3% | 93.3% | 83.8% | 61.5% | 77.8% | 65.5% | 91.8% |  |
| C=C1C(=O)O[C@H]2[C@H]1CC/C(CNC(=O)/C=C/c1ccc(Cl)cc1Cl)=C\CC[C@@]1(C)O[C@@H]21 | -13.8% (active) | -35.8% (active) | -43.4% (active) | -90.2% (active) | -88.8% (active) | -79.9% (active) | -31.2% (active) | -3.46% (active) | -30.7% (active) | -28.8% (active) | -33.1% (active) | -28.7% (active) | -52.7% (active) | 20.3% | -32.7% (active) | -100% (active) | -4.31% (active) | 2.07% (active) | -31.9% (active) |  |
| CCN1CCN(c2nc(C)cc(NCc3cc(Nc4ccnc5cc(Cl)ccc45)ccc3F)n2)CC1 | -49.7% (active) | 49.4% | 44% | 17.1% | 28.9% | 16.9% | 68.8% | 15.6% | -19.4% (active) | -18.8% (active) | -31.1% (active) | 17.4% | 26.1% | 31.5% | 15.8% | 10.5% | 9.27% (active) | 24.6% | 17.8% |  |
| COC(=O)[C@]12CC[C@@H](C)[C@H](C)[C@@H]1C1=CC[C@@H]3[C@@]4(C)C(C=O)=C[C@@](C)(CO)[C@@H]4[C@H](O)C[C@@]3(C)[C@]1(C)CC2 | -31.7% (active) | 7.75% (active) | 1.62% (active) | -31.5% (active) | -18.8% (active) | -81.6% (active) | -28.7% (active) | -5.03% (active) | 1.38% (active) | -20.4% (active) | -10.1% (active) | -2.42% (active) | -5.06% (active) | 3.19% (active) | 3.94% (active) | -91.9% (active) | -15.6% (active) | -10.2% (active) | -19.7% (active) |  |
| CCN(CC)Cc1cccc(C(=O)OC)c1 | 100% | 95.7% | 105% | 103% | 92.5% | 96.6% | 97.2% | 115% | 76.3% | 95% | 91.8% | 99.6% | 101% | 89.4% | 102% | 111% | 109% | 102% |  |  |
| CCOC(=O)c1c2ncccc2n2c(=O)n(-c3ccccc3C)nnc12 | 107% | 74% | 105% | 73.4% | 146% | 92.2% | 91.7% | 127% |  | 60.4% | 158% | 99.1% | 90.2% | 80.7% | 63.9% | 135% | 112% | 93.3% | 101% | 61.2 |
| Cc1ccc(Cc2cnc(NC(=O)c3ccc4noc(-c5ccccc5)c4c3)s2)cc1 | 99.7% | 79.1% | 85.9% | 81.9% | 109% | 99% | 78.2% | 102% |  | 85% | 79.3% | 89.1% | 86.4% | 108% | 96.3% | 107% | 95.7% | 92.5% | 105% | 90.2 |
